# In PubChem BioAssay (EPA / NIEHS):
# Several values for one entry are separate records, joined by “and”; a condition that tells them apart may be missing. Equal values may be shown once. The source holds several records for some structures; these can differ, active in one and inactive in another. Activity calls are given as the source filed them. The calls were made as follows: active = hit-call score of the fitted dose curve at least 0.9, where 1 is the maximum; inactive = score below 0.9.
# Tests used:
# [1] = ATG_EGR_CIS: Attagene CIS-FACTORIAL HepG2 Assay for human Early Growth Response 1 (EGR1) (AID 2282938); details: HepG2 Attagene CIS-FACTORIAL EGR reporter mRNA; actives raise or lower the signal
# Summary of the method: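 Activity is taken as induction or loss of reporter mRNA versus DMSO, fitted bidirectionally. Transcripts from cis-regulated reporter units in transiently transfected HepG2 were measured after 24 h by RT-PCR with capillary electrophoresis.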
# [2] = ATG_ERE_CIS: Attagene CIS-FACTORIAL HepG2 Assay for Estrogen Response Element (ERE) (AID 2282940); details: HepG2 ERE cis-reporter, Attagene RNA transcript; actives raise or lower the signal
# Summary of the method: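 Measuring endogenous transcription factor output, the assay doses transfected HepG2 cells for 24 hours and quantifies reporter transcripts by fluorescent RT-PCR and capillary electrophoresis, with DMSO as baseline.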
# [3] = ATG_Ets_CIS: Attagene CIS-FACTORIAL HepG2 Assay for human Erythroblast Transformation Specific (ETS) (AID 2282941); details: HepG2 ETS cis-reporter transcription, actives raise or lower the signal
# Summary of the method: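 Multiplexed reporter transcript profiling: HepG2, 24 h treatment, total RNA to cDNA, PCR, 6-FAM labelling, HpaI cut, capillary electrophoresis. Gain- or loss-of-signal fitted against DMSO.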
# [4] = molecular target: Hepatocyte nuclear factor 3-beta (Homo sapiens) (UniProt Q9Y261); experiment: ATG_FoxA2_CIS: Attagene CIS-FACTORIAL HepG2 Assay for human Forkhead box A2 (FOXA2) (AID 2282942); details: HepG2 cis-reporter transcription factor activity, 24 h; actives raise or lower the signal
# Sequence of Hepatocyte nuclear factor 3-beta (Homo sapiens) (Q9Y261 whole entry, looked up): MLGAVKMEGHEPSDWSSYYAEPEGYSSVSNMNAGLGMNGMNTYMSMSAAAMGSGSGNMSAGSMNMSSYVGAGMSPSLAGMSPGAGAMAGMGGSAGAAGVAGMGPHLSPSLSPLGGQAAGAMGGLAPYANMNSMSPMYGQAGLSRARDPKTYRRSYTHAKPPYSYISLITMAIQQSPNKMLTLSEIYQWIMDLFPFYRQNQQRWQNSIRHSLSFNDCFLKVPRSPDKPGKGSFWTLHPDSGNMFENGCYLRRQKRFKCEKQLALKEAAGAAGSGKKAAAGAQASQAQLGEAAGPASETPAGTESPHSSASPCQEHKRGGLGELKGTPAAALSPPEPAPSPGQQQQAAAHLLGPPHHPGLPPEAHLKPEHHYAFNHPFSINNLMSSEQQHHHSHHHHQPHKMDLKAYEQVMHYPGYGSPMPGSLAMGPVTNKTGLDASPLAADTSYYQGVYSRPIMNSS
# Summary of the method: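 Reporter transcript induction is measured by fluorescence after capillary electrophoresis of RT-PCR products from HepG2 cells exposed 24 h. Cis-regulated reporter units report endogenous factor activity; curves fitted both directions against DMSO.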
# [5] = ATG_FoxO_CIS: Attagene CIS-FACTORIAL HepG2 Assay for human Forkhead box O (FoxO) (AID 2282943); details: HepG2 Attagene cis-reporter, FoxO element, mRNA; actives raise or lower the signal
# Summary of the method: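 Human hepatoma HepG2 cells carry transiently introduced reporter transcription units controlled by cis promoter elements. Chemical treatment lasted 24 h, and mRNA signal was compared with DMSO.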
# [6] = ATG_GATA_CIS: Attagene CIS-FACTORIAL HepG2 Assay for human GATA Binding Protein (AID 2282944); details: HepG2 GATA cis-element reporter, Attagene multiplex mRNA; actives raise or lower the signal
# Summary of the method: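 Measures endogenous transcription factor-driven reporter mRNA in HepG2 cells transiently carrying cis-regulated constructs. 24 h dosing; RNA via oligo(dT) reverse transcription, PCR, HpaI digestion, capillary electrophoresis; fitted relative to DMSO.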
# [7] = ATG_GLI_CIS: Attagene CIS-FACTORIAL HepG2 Assay for human Zinc Finger Protein GLI1 (AID 2282945); details: HepG2, Attagene cis-factorial reporter mRNA, GLI element; actives raise or lower the signal
# Summary of the method: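 Bidirectional curve fits relative to DMSO, using reporter mRNA levels from RT-PCR plus capillary electrophoresis. Cells were HepG2 transiently carrying cis-regulated reporter constructs, harvested 24 h after dosing.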
# [8] = ATG_GRE_CIS: Attagene CIS-FACTORIAL HepG2 Assay for human Glucocorticoid Response Elements (GRE) (AID 2282947); details: HepG2 GRE cis-reporter, Attagene multiplex mRNA; actives raise or lower the signal
# Summary of the method: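 Multiplexed cis-reporter mRNA induction, HepG2, 24 h post-dose. RT-PCR, FAM-labelled, HpaI-digested amplicons by CE. Bidirectional fit vs DMSO.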
# [9] = molecular target: Bile acid receptor (Homo sapiens) (UniProt Q96RI1); experiment: ATG_IR1_CIS: Attagene CIS-FACTORIAL HepG2 Assay for human Nuclear Receptor Subfamily 1 Group H Member 4 (NR1H4), IR1 submotif (AID 2282946); details: IR1 reporter transcription, actives raise or lower the signal
# Sequence of Bile acid receptor (Homo sapiens) (Q96RI1 whole entry, looked up): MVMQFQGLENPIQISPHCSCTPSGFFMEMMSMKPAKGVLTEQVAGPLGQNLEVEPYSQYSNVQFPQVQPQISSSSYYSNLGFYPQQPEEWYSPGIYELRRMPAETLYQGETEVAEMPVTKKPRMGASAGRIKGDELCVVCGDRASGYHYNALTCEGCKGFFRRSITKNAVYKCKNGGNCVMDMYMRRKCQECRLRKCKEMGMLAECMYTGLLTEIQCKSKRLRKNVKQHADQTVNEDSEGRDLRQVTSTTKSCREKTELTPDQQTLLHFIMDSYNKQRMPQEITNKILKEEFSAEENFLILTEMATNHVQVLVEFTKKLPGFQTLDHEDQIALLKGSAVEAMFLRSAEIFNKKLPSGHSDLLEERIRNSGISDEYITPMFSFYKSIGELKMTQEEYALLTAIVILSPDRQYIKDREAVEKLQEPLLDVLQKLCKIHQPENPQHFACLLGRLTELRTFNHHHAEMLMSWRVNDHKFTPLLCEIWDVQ
# Summary of the method: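 HepG2 cells transiently transfected with multiplexed cis-element reporter units read endogenous transcription factor activity. After 24 h compound exposure, reporter mRNA was quantified by RT-PCR, fluorescent labelling, HpaI digestion and capillary electrophoresis; bidirectional fitting versus DMSO baseline.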
structure (smiles),measurement,setting,value
OC[C@@H](O)[C@H]1O[C@@H]2O[C@H](C(Cl)(Cl)Cl)O[C@@H]2[C@H]1O,outcome,[1],inactive
same,outcome,[2],inactive
same,outcome,[3],inactive
same,outcome,[4],inactive
same,outcome,[5],inactive
same,outcome,[6],inactive
same,outcome,[7],inactive
same,outcome,[8],inactive
O=C1c2ccccc2C(=O)C1C(=O)C(c1ccccc1)c1ccc(Cl)cc1 (stereo not drawn),AC50,[1],13.1 µM (active)
same,outcome,[2],inactive
same,AC50,[3],182 µM (active)
same,AC50,[4],11.9 µM (active)
same,AC50,[5],54.6 µM (active)
same,AC50,[7],166 µM (active)
Nc1ccc(-c2ccccc2)cc1,outcome,[1],inactive
same,AC50,[2],32 µM (active)
same,outcome,[3],inactive
same,outcome,[4],inactive
same,outcome,[5],inactive
same,outcome,[6],inactive
same,outcome,[7],inactive
CCCCS(=O)(=O)Cl,outcome,[1],inactive
same,outcome,[3],inactive
same,outcome,[4],inactive
same,outcome,[5],inactive
same,outcome,[7],inactive
same,outcome,[9],inactive
same,outcome,[8],inactive
CC(C)(C1CCC(O)CC1)C1CCC(O)CC1 (stereo not drawn),outcome,[1],inactive
same,AC50,[2],20.4 µM (active)
same,outcome,[3],inactive
same,outcome,[4],inactive
same,outcome,[5],inactive
same,outcome,[6],inactive
same,outcome,[7],inactive
Clc1cccc(Cl)c1Cl,outcome,[1],inactive
same,outcome,[3],inactive
same,outcome,[4],inactive
same,outcome,[5],inactive
same,outcome,[6],inactive
same,outcome,[7],inactive
CC(C)(C)c1ccccc1O,AC50,[1],156 µM (active)
same,outcome,[3],inactive
same,outcome,[4],inactive
same,outcome,[5],inactive
same,outcome,[6],inactive
same,outcome,[7],inactive
same,outcome,[8],inactive
O=c1oc2ccccc2c(O)c1C(CC(O)c1ccc(-c2ccc(Br)cc2)cc1)c1ccccc1 (stereo not drawn),AC50,[1],41.1 µM (active) and 17.8 µM (active)
same,outcome,[3],inactive
same,outcome,[4],inactive
same,outcome,[5],inactive
same,outcome,[6],inactive
same,AC50,[7],46.3 µM (active)
same,outcome,[7],inactive
same,AC50,[9],50.1 µM (active) and 43.6 µM (active)
same,outcome,[8],inactive
CCNc1nc(NCC)nc(SC)n1,outcome,[1],inactive
same,outcome,[2],inactive
same,outcome,[3],inactive
same,outcome,[4],inactive
same,outcome,[5],inactive
same,outcome,[6],inactive
same,outcome,[7],inactive
same,outcome,[8],inactive
C=CCN=C=S,outcome,[1],inactive
same,outcome,[2],inactive
same,outcome,[3],inactive
same,outcome,[4],inactive
same,outcome,[5],inactive
same,outcome,[6],inactive
same,outcome,[7],inactive
same,outcome,[9],inactive
CC(c1ccccc1)(c1ccc(O)cc1)c1ccc(O)cc1,AC50,[1],12.3 µM (active)
same,AC50,[2],0.181 µM (active)
same,AC50,[3],20.1 µM (active)
same,outcome,[4],inactive
same,outcome,[5],inactive
same,outcome,[6],inactive
same,outcome,[7],inactive
same,AC50,[9],15.6 µM (active)
same,outcome,[8],inactive
CC(C=O)Cc1ccc2c(c1)OCO2 (stereo not drawn),outcome,[1],inactive
same,outcome,[3],inactive
same,outcome,[4],inactive
same,outcome,[5],inactive
same,outcome,[7],inactive
same,outcome,[9],inactive
same,outcome,[8],inactive
CCCCN(CCCCO)N=O,outcome,[1],inactive
same,AC50,[2],3.06 µM (active)
same,outcome,[4],inactive
same,outcome,[5],inactive
same,outcome,[6],inactive
same,outcome,[7],inactive
same,outcome,[8],inactive
N#Cc1ccccc1N,outcome,[1],inactive
same,outcome,[2],inactive
same,outcome,[3],inactive
same,outcome,[4],inactive
same,outcome,[5],inactive
same,outcome,[6],inactive
same,outcome,[7],inactive
same,outcome,[9],inactive
same,outcome,[8],inactive
Cc1cc(Cl)ccc1OCCCC(=O)O,outcome,[1],inactive
same,outcome,[3],inactive
same,outcome,[4],inactive
same,outcome,[5],inactive
same,outcome,[6],inactive
same,outcome,[7],inactive
same,outcome,[9],inactive
same,outcome,[8],inactive
Oc1ccc(Cc2ccc(O)cc2)cc1,outcome,[1],inactive
same,AC50,[2],0.774 µM (active)
same,outcome,[3],inactive
same,outcome,[4],inactive
same,outcome,[5],inactive
same,outcome,[6],inactive
same,outcome,[7],inactive
same,outcome,[8],inactive
c1ccc2sc(SNC3CCCCC3)nc2c1,outcome,[1],inactive
same,outcome,[2],inactive
same,outcome,[3],inactive
same,outcome,[4],inactive
same,outcome,[5],inactive
same,outcome,[6],inactive
same,AC50,[7],159 µM (active)
same,outcome,[9],inactive
same,outcome,[8],inactive
Cc1cc(C)cc(C)c1,outcome,[1],inactive
same,outcome,[4],inactive
same,outcome,[5],inactive
same,outcome,[6],inactive
same,outcome,[7],inactive
CCC[N+](CCC)(CCC)CCC,outcome,[1],inactive
same,outcome,[2],inactive
same,outcome,[4],inactive
same,outcome,[5],inactive
same,outcome,[6],inactive
same,outcome,[7],inactive
[F][Sn]([c]1ccccc1)([c]1ccccc1)[c]1ccccc1,AC50,[1],0.336 µM (active)
same,AC50,[3],0.32 µM (active)
same,AC50,[4],0.892 µM (active)
same,outcome,[5],inactive
same,outcome,[6],inactive
same,AC50,[7],2.18 µM (active)
same,AC50,[9],1.24 µM (active)
CC(C)CP(=S)(S)CC(C)C,outcome,[1],inactive
same,outcome,[3],inactive
same,outcome,[4],inactive
same,outcome,[5],inactive
same,outcome,[6],inactive
same,outcome,[7],inactive
same,outcome,[9],inactive
same,outcome,[8],inactive
Cc1cccc(OP(=O)(Oc2cccc(C)c2)Oc2cccc(C)c2)c1,outcome,[1],inactive
same,outcome,[3],inactive
same,outcome,[4],inactive
same,outcome,[5],inactive
same,outcome,[6],inactive
same,outcome,[7],inactive
same,outcome,[9],inactive
same,outcome,[8],inactive
BrCc1ccc(Br)cc1,outcome,[1],inactive
same,outcome,[2],inactive
same,outcome,[4],inactive
same,outcome,[5],inactive
same,outcome,[6],inactive
same,outcome,[7],inactive
same,outcome,[9],inactive
CCCCN(CCCC)C(=S)[S-].CCCCN(CCCC)C(=S)[S-].[Ni+2],outcome,[1],inactive
same,outcome,[2],inactive
same,outcome,[3],inactive
same,outcome,[4],inactive
same,outcome,[5],inactive
same,outcome,[6],inactive
same,outcome,[7],inactive
CCOP(=S)(OCC)SCSc1cc(Cl)ccc1Cl,outcome,[1],inactive
same,outcome,[2],inactive
same,outcome,[3],inactive
same,outcome,[4],inactive
same,outcome,[5],inactive
same,outcome,[6],inactive
same,outcome,[7],inactive
same,outcome,[8],inactive
CNC(=O)CSP(=O)(OC)OC,outcome,[1],inactive
same,outcome,[2],inactive
same,outcome,[3],inactive
same,outcome,[4],inactive
same,outcome,[5],inactive
same,outcome,[6],inactive
same,outcome,[7],inactive
same,outcome,[9],inactive
same,outcome,[8],inactive
CS(=O)(=O)c1ccc(C(=O)C2C(=O)CCCC2=O)c(Cl)c1COCC(F)(F)F,outcome,[1],inactive
same,outcome,[3],inactive
same,outcome,[4],inactive
same,outcome,[5],inactive
same,outcome,[7],inactive
same,outcome,[8],inactive
CC(C)CC(C)(c1ccc(O)cc1)c1ccc(O)cc1,AC50,[1],17.5 µM (active)
same,outcome,[3],inactive
same,outcome,[4],inactive
same,outcome,[5],inactive
same,outcome,[6],inactive
same,outcome,[7],inactive
same,outcome,[9],inactive
same,outcome,[8],inactive
O=C(NC(=O)c1c(F)cccc1F)Nc1cc(Cl)c(F)c(Cl)c1F,outcome,[1],inactive
same,outcome,[2],inactive
same,outcome,[3],inactive
same,outcome,[4],inactive
same,outcome,[5],inactive
same,outcome,[6],inactive
same,outcome,[7],inactive
BrCCCCBr,outcome,[1],inactive
same,outcome,[3],inactive
same,outcome,[4],inactive
same,outcome,[5],inactive
same,outcome,[6],inactive
same,outcome,[7],inactive
same,outcome,[8],inactive
